According to PubChem BioAssay AID449728 (The Scripps Research Institute Molecular Screening Center, 2010):
Out of some 330,000 compounds screened, about 900 (0.27%) were called active. Many of the other results were omitted from the sample, so actives are more common in it than they were. Unmarked numbers belong to inactive results.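 How the source made its calls: active means inhibition above the campaign's mean inhibition across all tested compounds plus 3 SD (cut at about 9.9% in these data); inactive means the rest.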

Experiment: E. coli V3065 growth inhibition, primary screen, counter-screen for AddAB inhibitor project, absorbance, OD600 (AID 449728);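 further: uninfected addAB+ strain grown without phage in ampicillin broth; 0% = DMSO wells and 100% = ciprofloxacin 0.95 µg/ml wells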
Details: 18 h, at 11.9 µM, active compounds read high

SMILES	inhibition
CCOC(=O)c1ccc(NC(=O)Cn2cnc3cc(C)c(C)cc32)cc1	16.7% (active)
COc1ccc(C(=O)NCC(=O)N/N=C/c2ccc([N+](=O)[O-])o2)cc1OC	5.52%
O=C(COC(=O)c1c(Cl)cccc1Cl)Nc1cccc(S(=O)(=O)NC2=NCCCCC2)c1	-2.98%
COc1ccc(OC)c(CCNC(=O)c2nn(C)c3c2CS(=O)(=O)c2ccccc2-3)c1	0.84%
Cc1cc(C(=O)N/N=C/c2ccccn2)c2ccccc2n1	-0.17%
Cc1nnc(N/N=C/C2CC=CCC2)[nH]c1=O (stereo unspecified)	-0.18%
COc1cccc(/C=N/Nc2ncc(C(F)(F)F)cc2Cl)c1O	15.6% (active)
CCCn1nc(Oc2nc(NC(C)C)nc(N(C)C)n2)ccc1=O	-1.48%
O=C(Nc1cccc(O)c1)c1ccc(C(=O)c2ccccc2)o1	0.43%
CC(=O)N(O)CCCCCNC(=O)CCC(=O)N(O)CCCCCNC(=O)CCC(=O)N(O)CCCCCNC(=O)CCC(=O)O	25.5% (active)
O=C(Nc1ccc(Br)cn1)c1ccc([N+](=O)[O-])o1	32.3% (active)
CCCS(=O)(=O)Nc1ccc(-c2cn3c(n2)SCC3)cc1	2.36%
COc1ccc(CCNC(=O)/C(C#N)=C2\N=C(NC(=O)c3cccs3)c3ccccc32)cc1	-0.34%
C[N+]1(CCNC(=O)/C=N/O)CCCCC1	-1.11%
CCOC(=O)c1c(CC(C)C)csc1/N=C/C1=C(O)CCCC1=O	-1.62%
C=CCn1c(=O)c(C(=O)NCc2ccc3c(c2)OCO3)c(O)c2ccccc21	13.5% (active)
CN1C(=O)c2ccc(C(=O)Nc3ccc(Br)cn3)cc2C1=O	-2.73%
COc1cccc(-c2sc3ccc(OC)cc3c2-c2ccc(OCCN3CCCCC3)cc2)c1	-0.53%
Cc1ccc(-n2c(C)nnc2SCC(=O)NC2CC2)cc1	0.84%
COc1cc(OC)cc(-c2c(C#Cc3ccsc3)c3cc(-c4ccc(SC)cc4)ccc3n2C)c1	0.52%
COc1ccc(C(=O)CC(=O)C(=O)Nc2cc([N+](=O)[O-])ccc2OC)cc1	-2.64%
O=C(Nc1ccccc1F)C1C2C=CC3(O2)C1C(=O)N(c1cccnc1)C3C(=O)NC1CCCCC1 (stereo unspecified)	-0.09%
O=C(CSc1ccccn1)N1CCN(S(=O)(=O)c2ccc(Cl)cc2)CC1	-1.3%

SMILES	inhibition
Cc1onc(NC(=O)c2ccc([N+](=O)[O-])o2)c1Br	6.74%
Cc1ccc(SCc2c(C(=O)N/N=C/c3cccnc3)nnn2-c2nonc2N)cc1	1.61%
O=C(CCCN1C(=O)CCC1=O)Nc1ccc(Cl)c(C(F)(F)F)c1	-1.92%
CCN(CC)c1ccc(NC(=O)CN2CCN(c3ccccn3)CC2)cc1	10.5% (active)
COc1ccc(NC(=O)c2ccccc2[N+](=O)[O-])cc1OC	-1.73%
COC(=O)C1=C(C)N(C)C(=O)NC1c1ccc([N+](=O)[O-])o1 (stereo unspecified)	0.52%
CCCCCC1CC(COc2ccccc2)OC1=O (stereo unspecified)	-0.64%
Cc1occc1C(=O)NC1CCCN(Cc2ccc(CC(C)C)cc2)C1 (stereo unspecified)	-0.68%
C=CCNC(=O)c1cc(-c2ccccc2O)on1	85.1% (active)
CC1CC(C)CN(CCC(=O)Nc2ccc3c(c2)CCC3)C1 (stereo unspecified)	1.48%
CCn1c(=O)cc(SCC(=O)NCc2ccc3c(c2)OCO3)c2ccccc21	-0.5%
O=C1CN(C(=O)COC(=O)c2cnc(Cl)c(Cl)c2)c2ccccc2N1	1.7%
O=C(NCC1CCCO1)/C(=C/c1ccc(Cl)cc1)NC(=O)c1ccccc1 (stereo unspecified)	0.6%
O=C(Cc1c(F)cccc1Cl)Nc1ncc([N+](=O)[O-])s1	7.15%
COc1ccc(C(=O)c2oc3ccc(Br)cc3c2NC(C)=O)cc1	98.8% (active)
COc1ccc(C)cc1NC(=O)c1[nH]c(C)c(C(C)=O)c1C	-0.41%
CC[C@H]1OC(=O)[C@H](C)[C@@H](O[C@H]2C[C@@](C)(OC)[C@@H](O)[C@H](C)O2)[C@H](C)[C@@H](O[C@@H]2O[C@H](C)C[C@H](N(C)C)[C@H]2O)[C@](C)(O)C[C@@H](C)[C@@H]2N[C@@H](COCCOC)O[C@H]([C@H]2C)[C@]1(C)O	39.7% (active)
O=C1CCC(=O)N(O)CCCCCNC(=O)CCC(=O)N(O)CCCCCNC(=O)CCC(=O)N(O)CCCCCN1	29.4% (active)
CC1CN(C(=S)Nc2ccccc2F)CC(C)O1 (stereo unspecified)	0.45%
CN1CCN(C(=O)c2cnn(-c3ccccc3)c2NC(=O)c2ccc([N+](=O)[O-])cc2)CC1	-0.94%
CC(=O)NC12CC3CC(C1)CC(C(=O)N1CCN(S(=O)(=O)c4cccs4)CC1)(C3)C2	-1.77%
CCCCCCn1cc(C(=O)O)c(=O)c2cc(F)c(N3CCCCC3)cc21	1.34%
Nc1nonc1-n1nnc(C(=O)N/N=C/c2c[nH]c3ccccc23)c1-c1ccccc1	0%
